The results in this text go back to PubChem BioAssay (NCI).

What all share (experiment): NCI-60 one-dose screen, 48 h (100 = growth as untreated, 0 = no growth, -100 = all killed)
The subject of one test is K-562 leukemia. The settings on record: 10 µM unless noted.
The test system of a further test is MALME-3M melanoma. Particulars: 10 µM unless noted.
For the next test, the system named is MDA-MB-231 breast. The settings on record: 10 µM unless noted.
The subject of the next test is RXF 393 renal. The settings on record: 10 µM unless noted.
In a further test the test system is SF-268 CNS. The settings on record: 10 µM unless noted.
A further test concerns SF-295 CNS. Particulars: 10 µM unless noted.
The next test deals with SF-539 CNS. Particulars: 10 µM unless noted.
In a further test the test system is UACC-257 melanoma. The settings on record: 10 µM unless noted.
Another test has as its system M14 melanoma. Particulars: 10 µM unless noted.
Another test concerns HCT-15 colon. The settings on record: 10 µM unless noted.
The subject of a further test is HT29 colon. The settings on record: 10 µM unless noted.
In another test the test system is SNB-75 CNS. The settings on record: 10 µM unless noted.
A further test deals with SNB-19 CNS. The settings on record: 10 µM unless noted.
The next test has as its system PC-3 prostate. Particulars: 10 µM unless noted.
A further test has as its system LOX IMVI melanoma. The settings on record: 10 µM unless noted.
Another test has as its system SK-MEL-28 melanoma. Particulars: 10 µM.
The test system of another test is U251 CNS. Particulars: 10 µM unless noted.
The next test deals with UACC-62 melanoma. Particulars: 10 µM unless noted.
The next test deals with SK-MEL-2 melanoma. Particulars: 10 µM unless noted.
In the next test the test system is SK-MEL-5 melanoma. The settings on record: 10 µM unless noted.

This is part of a sample that, as a whole, favours compounds with a hit. Of some 83,000 tested, about 20% had one in any assay.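 In brief: 96-well plates, 48 h treatment, single concentration, percent growth endpoint.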 A number with no mark means an inactive call. Active and inactive are the calls of the source. How the source made its calls: active means growth percent below 10; inactive means the rest.

For the compound `CN=c1ccc2nc3ccc(N)cc3sc-2c1`, the growth is 20.7% in the test on K-562 leukemia; -22.9% (active) with MALME-3M melanoma; 7.68% (active) in the test on MDA-MB-231 breast; 49.9% with RXF 393 renal; 16.1% with SF-268 CNS; -43.1% (active) with SF-295 CNS. For the same compound, the growth with SF-539 CNS was 12%; in the test on UACC-257 melanoma, -19.3% (active); in the test on M14 melanoma, 9.39% (active); in the test with HCT-15 colon it was 30.3%; in the test with HT29 colon, 84.6%; with SNB-75 CNS, 33.6%. The growth was 30.9% with SNB-19 CNS, 5.54% (active) in the test on PC-3 prostate, 2.59% (active) in the test on LOX IMVI melanoma and 51.7% with SK-MEL-28 melanoma.
On to `O=c1oc2ccc(Br)cc2c(=O)n1-c1ccc(Cl)cc1F`, for which the growth with K-562 leukemia was 6% (active); with MALME-3M melanoma, -30.6% (active); in the test on MDA-MB-231 breast, -22.6% (active); in the test with RXF 393 renal it was 4.25% (active); in the test on SF-268 CNS it was 8.43% (active); with SF-295 CNS, -58.4% (active). In addition, the growth was 4.14% (active) with SF-539 CNS; -10.6% (active) with UACC-257 melanoma; -11.9% (active) with M14 melanoma; 0.07% (active) with HCT-15 colon; 20.2% with HT29 colon; -26.9% (active) in the test with SNB-75 CNS. In addition, the growth is 17.7% in the test on SNB-19 CNS; 3.56% (active) in the test with U251 CNS; -7.82% (active) with PC-3 prostate; -28.5% (active) with UACC-62 melanoma; 8.91% (active) in the test on LOX IMVI melanoma; -0.768% (active) with SK-MEL-28 melanoma. For the same compound, the growth with SK-MEL-2 melanoma was -19.6% (active).
Consider `Cc1ccc(Cc2cnc(NC(=O)CN3C(=O)/C(=C\c4ccccc4)SC3=S)s2)cc1`, for which the growth is 101% with K-562 leukemia; 104% in the test with MALME-3M melanoma; 108% in the test on MDA-MB-231 breast; 113% with RXF 393 renal; 101% with SF-268 CNS; 101% with SF-295 CNS. Besides, the growth was 100% with SF-539 CNS; 107% with UACC-257 melanoma; 107% with M14 melanoma; 103% with HCT-15 colon; 114% in the test with HT29 colon; 94.4% in the test on SNB-75 CNS. In addition, the growth in the test with SNB-19 CNS is 99.7%; in the test on U251 CNS, 94.8%; with SK-MEL-5 melanoma, 102%; with UACC-62 melanoma, 98.4%; with LOX IMVI melanoma it was 98.6%; in the test on SK-MEL-28 melanoma, 106%. The growth in the test on SK-MEL-2 melanoma was 106%.
With `COc1ccc(CCN2C(=O)/C(=C/c3ccc(C4Oc5ccccc5C5CC(c6cccc(OC)c6)=NN54)cc3)SC2=S)cc1` (configuration not stated), the growth with K-562 leukemia is 105%; with MALME-3M melanoma it was 97.8%; in the test with MDA-MB-231 breast, 101%; with RXF 393 renal, 107%; in the test with SF-268 CNS it was 94.4%; in the test with SF-295 CNS, 97.7%. For the same compound, the growth with SF-539 CNS is 95.4%; in the test on UACC-257 melanoma, 101%; in the test on M14 melanoma it was 97.1%; with HCT-15 colon it was 102%; in the test on HT29 colon, 104%; in the test on SNB-75 CNS, 90.5%. Besides, the growth with SNB-19 CNS was 99.1%; in the test with U251 CNS, 101%; in the test with SK-MEL-5 melanoma, 99%; in the test with UACC-62 melanoma, 102%; with LOX IMVI melanoma, 96.4%; in the test on SK-MEL-28 melanoma, 101%. For the same compound, the growth in the test with SK-MEL-2 melanoma was 99.8%.
With `COc1ccc(C2=NN(/C=C3\SC(=O)NC3=Nc3ccc(F)cc3)C(c3ccc(F)cc3)C2)cc1` (configuration not stated), the growth is 94.3% in the test with K-562 leukemia; 94.3% in the test with MALME-3M melanoma; 93.8% with MDA-MB-231 breast; 96% in the test on RXF 393 renal; 97.9% in the test with SF-268 CNS; 90.8% with SF-295 CNS. For the same compound, the growth in the test with SF-539 CNS is 106%; in the test on UACC-257 melanoma, 103%; with M14 melanoma, 104%; in the test with HCT-15 colon it was 98.9%; with HT29 colon, 98.8%; with SNB-75 CNS, 96.5%. For the same compound, the growth is 95.1% in the test with SNB-19 CNS; 94.1% in the test with U251 CNS; 92% with SK-MEL-5 melanoma; 95.4% in the test on UACC-62 melanoma; 97.6% in the test on LOX IMVI melanoma; 103% with SK-MEL-28 melanoma. Moreover, the growth in the test on SK-MEL-2 melanoma was 102%.
`COc1cccc(C2=NN3C(C2)c2ccccc2OC3c2ccc(/C=C3\SC(=O)NC3=O)cc2)c1` (configuration not stated): the growth with K-562 leukemia is 105%; with MALME-3M melanoma, 105%; with MDA-MB-231 breast it was 95.4%; in the test with RXF 393 renal it was 105%; in the test on SF-268 CNS, 94.6%; in the test with SF-295 CNS, 94.3%. Also, the growth in the test on SF-539 CNS is 102%; in the test on UACC-257 melanoma, 106%; in the test with M14 melanoma, 104%; with HCT-15 colon, 95.2%; with HT29 colon it was 111%; with SNB-75 CNS, 95%. Moreover, the growth with SNB-19 CNS is 105%; with U251 CNS, 102%; with SK-MEL-5 melanoma, 91.8%; in the test on UACC-62 melanoma it was 104%; in the test on LOX IMVI melanoma, 70.5%; in the test on SK-MEL-28 melanoma, 104%. Also, the growth with SK-MEL-2 melanoma is 97.8%.
Regarding `CCOC(=O)C(CC(=O)O)=C(C(=O)OCC)C(=O)OCC`, the growth was 106% with K-562 leukemia; 121% in the test with MALME-3M melanoma; 123% with MDA-MB-231 breast; 102% in the test with RXF 393 renal; 107% in the test on SF-268 CNS; 100% in the test with SF-295 CNS. Besides, the growth in the test on SF-539 CNS was 102%; with UACC-257 melanoma, 100%; in the test on M14 melanoma, 115%; with HCT-15 colon it was 96.8%; with HT29 colon, 134%; in the test with SNB-75 CNS, 91.8%. The growth is 109% with SNB-19 CNS; 112% in the test with PC-3 prostate; 113% in the test on UACC-62 melanoma; 106% in the test on LOX IMVI melanoma; 101% in the test on SK-MEL-28 melanoma; 128% with SK-MEL-2 melanoma.
For `O=C(Nc1ccc(F)cc1F)c1cc(Br)ccc1O`, the growth in the test on K-562 leukemia is 4.71% (active); in the test on MALME-3M melanoma, -30.1% (active); in the test on MDA-MB-231 breast, -29.9% (active); in the test with RXF 393 renal, -5.34% (active); in the test with SF-268 CNS it was 7.16% (active); in the test with SF-295 CNS it was -24.5% (active). Besides, the growth in the test on SF-539 CNS was 4.41% (active); in the test on UACC-257 melanoma it was -15% (active); with M14 melanoma, 7.28% (active); with HCT-15 colon, 9.98% (active); with HT29 colon, 27.8%; in the test on SNB-75 CNS, -17.9% (active). Further, the growth in the test with SNB-19 CNS is 12.1%; in the test on U251 CNS, 3.39% (active); with PC-3 prostate it was -8.08% (active); in the test with UACC-62 melanoma, -19.7% (active); with LOX IMVI melanoma, 17%; in the test with SK-MEL-28 melanoma it was 16.5%. Moreover, the growth with SK-MEL-2 melanoma was -27.5% (active).
Consider `Cc1cc(OC(=O)c2ccc([N+](=O)[O-])cc2)nc2[nH]c(=O)sc12`, for which the growth in the test with K-562 leukemia was 102%; with MALME-3M melanoma, 107%; in the test with MDA-MB-231 breast, 103%; in the test on RXF 393 renal, 108%; in the test on SF-268 CNS, 97.5%; in the test with SF-295 CNS it was 103%. The growth with SF-539 CNS was 98.5%; in the test on UACC-257 melanoma, 104%; in the test with M14 melanoma, 102%; in the test with HCT-15 colon, 103%; in the test with HT29 colon it was 105%; with SNB-75 CNS it was 90.6%. The growth is 98.6% in the test on SNB-19 CNS; 97.1% in the test with U251 CNS; 100% with SK-MEL-5 melanoma; 102% with UACC-62 melanoma; 98.8% in the test on LOX IMVI melanoma; 109% in the test on SK-MEL-28 melanoma. Further, in the test with SK-MEL-2 melanoma, the growth was 104%.
